Source: PubChem BioAssay (NCI)
Compounds without any hit were thinned out: in the full panel of roughly 83,000, 20% have a hit.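 For each line, cells grew in 96-well plates with the test compound present at a single concentration for 48 hours.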 Values without a mark were called inactive. Calls of active or inactive are those of the source. The calls were made as follows: active = growth percent below 10; inactive = the rest.

Assays:
Assay in all cases: NCI-60 one-dose screen, 48 h (100 = growth as untreated, 0 = no growth, -100 = all killed)
Conditions in all cases: 10 µM unless noted
[1] = tested on: BT-549 breast
[2] = tested on: MDA-MB-435 melanoma
[3] = tested on: SW-620 colon
[4] = tested on: MCF7 breast
[5] = tested on: HCT-116 colon
[6] = tested on: HCC-2998 colon
[7] = tested on: KM12 colon

Row | Compound | growth [1] | growth [2] | growth [3] | growth [4] | growth [5] | growth [6] | growth [7]
1 | Cc1ccc(C(=O)O)o1 | 97.9% | 108% | 107% | 105% | 96.1% | 102% | 96.9%
2 | CC1(C)CC[C@]2(c3nnc(-c4ccncc4)o3)CC[C@]3(C)C(=CC[C@@H]4[C@@]5(C)CCC(=O)C(C)(C)[C@@H]5CC[C@]43C)[C@@H]2C1 | 80.3% | 79.6% | 85.2% | 64.6% | 61.3% | 94.8% | 93.8%
3 | C[C@H]1[C@H](C)CC[C@]2(C(=O)OCCCC[P+](c3ccccc3)(c3ccccc3)c3ccccc3)CC[C@]3(C)C(=CC[C@@H]4[C@@]5(C)CC[C@H](OC(=O)C(Cl)Cl)C(C)(C)[C@@H]5CC[C@]43C)[C@H]12 | -87.1% (active) | -91.4% (active) | -71.3% (active) | -38.1% (active) | -89.2% (active) | -84.8% (active) | -85.7% (active)
4 | O=C(/C(=C/c1ccc([N+](=O)[O-])cc1)SCc1ccccc1)c1ccc(Cl)cc1 | 89.2% | 85.7% | 4.23% (active) | 7.72% (active) | 30.5% | 97.3% | 65.6%
5 | O=C(Nc1ccc2ncnc(Nc3ccc(F)c(Cl)c3)c2c1)c1ccccc1 | 74.2% | 80.4% | 88% | 47.2% | 47.2% | 98.7% | 79.6%
6 | COC(=O)c1ccc2c(c1)NC(=O)[C@@H]1CCCN21 | 87.2% | 100% | 96.8% | 73.9% | 93.8% | 109% | 101%
7 | C#Cc1cccc(Nc2ncnc3ccc(NC(=O)c4ccccc4)cc23)c1 | 74.6% | 84% | 100% | 72.1% | 76% | 97.7% | 90%
8 | CCOC(=O)C1=C(C)n2nc(CC#N)c(C#N)c2NC1c1ccc(CC)cc1 (centres undefined) | 85.4% | 98.5% | 97.6% | 88.7% | 95.4% | 97.6% | 97%
9 | COc1ccc(C(=O)c2cc(OC)c(OC)c(OC)c2)cc1OC(=O)C(Cl)(Cl)Cl | -0.136% (active) | -13.5% (active) | 22.9% | 9.81% (active) | 4.91% (active) | 15.4% | 9.4% (active)
10 | COc1cc(C(=O)N2CCN(c3ccccc3OC)CC2)c(NC(=O)c2cnccn2)cc1OCc1ccccc1 | 97.6% | 95.1% | 101% | 109% | 87.8% | 87.3% | 90.7%
11 | O=c1[nH]c2ccccc2cc1-c1nc2ccc(Cl)cc2[nH]1 | 43% | 32.5% | 42.5% | 23.8% | 22.2% | 79.7% | 5.1% (active)
12 | C[C@H]1[C@H](C)CC[C@]2(C(=O)OCCOCCOCC[P+](c3ccccc3)(c3ccccc3)c3ccccc3)CC[C@]3(C)C(=CC[C@@H]4[C@@]5(C)CC[C@H](OC(=O)C(Cl)Cl)C(C)(C)[C@@H]5CC[C@]43C)[C@H]12 | -66.3% (active) | -24.1% (active) | 12.5% | 2.81% (active) | -36.3% (active) | 19.1% | 7.09% (active)
